According to PubChem BioAssay:
The source made the active and inactive calls. Unless noted, the rule behind the calls is not given here.

Legend:
[1] = compounds binding Alexa647 anti-His antibody – biochemical, small-molecule microarray, 635 nm fluorescence, artefact control for SMM control protein annotation, primary screen (AID 1128); settings: higher = more signal;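 note: score merges feature fluorescence with signal-to-noise for each printed compound spot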
[2] = system: Human papillomavirus type 1a E7 protein (residues 1-88); experiment: HPV1a E7 small-molecule binders, primary screen, biochemical, small-molecule microarray, residues 1-88, 635 nm (AID 1129); settings: small-molecule microarray binding, fluorescence 635 nm; higher = more signal
[3] = biological target: Focal adhesion kinase 1 (Homo sapiens) (UniProt Q05397); experiment: PTK2 protein binding on printed compound slides – biochemical, small-molecule microarray, 635/667 nm fluorescence, BSA, DTT, primary screen (AID 1130); settings: 635 nm fluorescence, higher = more signal;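 note: composite of spot emission at 667 nm and signal to noise over triplicate slides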
Focal adhesion kinase 1 (Homo sapiens), sequence (Q05397 whole entry, looked up): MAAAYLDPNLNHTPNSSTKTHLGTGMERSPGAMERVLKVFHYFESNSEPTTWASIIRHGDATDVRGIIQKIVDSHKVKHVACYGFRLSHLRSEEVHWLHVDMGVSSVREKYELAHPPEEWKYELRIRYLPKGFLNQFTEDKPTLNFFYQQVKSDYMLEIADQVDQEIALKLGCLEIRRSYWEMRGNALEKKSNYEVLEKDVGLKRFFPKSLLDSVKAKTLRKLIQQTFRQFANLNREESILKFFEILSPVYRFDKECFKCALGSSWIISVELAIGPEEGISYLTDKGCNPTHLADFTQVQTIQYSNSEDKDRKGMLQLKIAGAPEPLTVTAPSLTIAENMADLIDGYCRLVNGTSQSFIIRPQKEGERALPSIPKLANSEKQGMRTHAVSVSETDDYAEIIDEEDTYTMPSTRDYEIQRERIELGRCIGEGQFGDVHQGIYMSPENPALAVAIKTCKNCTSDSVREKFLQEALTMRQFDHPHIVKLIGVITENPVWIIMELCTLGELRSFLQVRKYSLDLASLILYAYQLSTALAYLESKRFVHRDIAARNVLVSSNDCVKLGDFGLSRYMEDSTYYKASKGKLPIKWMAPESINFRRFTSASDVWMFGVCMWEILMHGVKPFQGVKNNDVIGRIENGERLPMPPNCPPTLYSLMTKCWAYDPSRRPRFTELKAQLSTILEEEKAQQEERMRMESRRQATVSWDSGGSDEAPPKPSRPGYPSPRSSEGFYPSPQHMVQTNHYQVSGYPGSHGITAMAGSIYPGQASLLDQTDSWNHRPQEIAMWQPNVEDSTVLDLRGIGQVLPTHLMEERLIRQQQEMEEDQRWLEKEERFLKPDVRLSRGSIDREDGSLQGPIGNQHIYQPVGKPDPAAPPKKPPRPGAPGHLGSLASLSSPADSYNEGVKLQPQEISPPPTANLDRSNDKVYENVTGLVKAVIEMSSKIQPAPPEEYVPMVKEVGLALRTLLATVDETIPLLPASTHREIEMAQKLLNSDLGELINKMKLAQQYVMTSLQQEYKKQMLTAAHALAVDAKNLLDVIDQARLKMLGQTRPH

[4] = system: Fibrinogen (Alexa647-labelled); experiment: Alexa647-fibrinogen binding to printed small molecules – biochemical, small-molecule microarray, 635/667 nm fluorescence, artefact control for SMM control-protein annotation, profiling panel (AID 1131); settings: fibrinogen-A647 binding fluorescence, higher = more signal;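 note: z-score merges 667 nm fluorescence with per-spot signal-to-noise over triplicate slides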
[5] = biological target: Follistatin (Homo sapiens) (UniProt P19883); experiment: FST protein binding to printed compounds – biochemical, small-molecule microarray, 635/667 nm fluorescence, primary screen (AID 1132); settings: 635 nm fluorescence, higher = more signal
Follistatin (Homo sapiens), sequence (P19883 whole entry, looked up): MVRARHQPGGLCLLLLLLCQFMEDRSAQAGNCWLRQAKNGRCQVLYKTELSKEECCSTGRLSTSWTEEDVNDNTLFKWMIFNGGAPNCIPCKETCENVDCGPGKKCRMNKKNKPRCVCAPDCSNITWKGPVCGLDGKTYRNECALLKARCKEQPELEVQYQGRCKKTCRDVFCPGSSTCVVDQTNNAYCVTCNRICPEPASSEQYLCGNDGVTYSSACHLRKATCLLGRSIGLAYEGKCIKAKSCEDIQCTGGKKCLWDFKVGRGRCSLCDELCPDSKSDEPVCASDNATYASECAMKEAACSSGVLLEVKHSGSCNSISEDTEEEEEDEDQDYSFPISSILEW

[6] = biological target: Fibroblast growth factor 2 (Homo sapiens) (UniProt P09038); experiment: basic fibroblast growth factor binding to printed compounds – biochemical, small-molecule microarray, 635/667 nm fluorescence, primary screen (AID 1133); settings: FGF2, fluorescence 635/667, higher = more signal
Fibroblast growth factor 2 (Homo sapiens), sequence (P09038 whole entry, looked up): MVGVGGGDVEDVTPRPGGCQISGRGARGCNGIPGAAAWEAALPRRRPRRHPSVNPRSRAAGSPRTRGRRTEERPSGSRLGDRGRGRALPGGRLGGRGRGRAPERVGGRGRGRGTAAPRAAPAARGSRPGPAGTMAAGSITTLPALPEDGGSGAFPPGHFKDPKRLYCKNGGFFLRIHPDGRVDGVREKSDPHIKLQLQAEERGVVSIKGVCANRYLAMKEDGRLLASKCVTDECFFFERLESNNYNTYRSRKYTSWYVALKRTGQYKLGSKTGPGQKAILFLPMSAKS

[7] = JC-1 mitochondrial potential readout, lung cancer cells – cell-based, A549, JC-1 fluorescence, basal, 24 h, 100 nL, profiling panel (AID 1138); settings: higher = more signal;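 note: A549 lung adenocarcinoma cells under basal conditions with no added stimulus; test concentration not given here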
Lefty1 = Lefty1 protein binding to printed compounds – biochemical, small-molecule microarray, 635/667 nm fluorescence, primary screen (AID 1139); settings: fluorescence 635/667, higher = more signal
[8] = system: wheat germ agglutinin (Triticum aestivum), Alexa647-labelled; experiment: Alexa647-WGA lectin binding to printed small molecules – biochemical, small-molecule microarray, 635/667 nm fluorescence, artefact control for SMM control-protein annotation, profiling panel (AID 1140); settings: WGA-A647 binding, 635 nm fluorescence, higher = more signal;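 note: score merges 667 nm feature emission with signal to noise over triplicate slides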
[9] = biological target: Luciferin 4-monooxygenase (Photinus pyralis) (UniProt P08659); experiment: inhibition of purified Photinus pyralis luciferase – biochemical, luminescence, purified enzyme, 2006 set, primary screen (AID 1141); settings: purified firefly luciferase, SteadyGlo luminescence, 30 min; higher = more signal, called active from +8 up or from −8 down;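 note: cell-free assay with purified firefly luciferase at 100 ng per well in PBS; test concentration not given here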
Luciferin 4-monooxygenase (Photinus pyralis), sequence (P08659 whole entry, looked up): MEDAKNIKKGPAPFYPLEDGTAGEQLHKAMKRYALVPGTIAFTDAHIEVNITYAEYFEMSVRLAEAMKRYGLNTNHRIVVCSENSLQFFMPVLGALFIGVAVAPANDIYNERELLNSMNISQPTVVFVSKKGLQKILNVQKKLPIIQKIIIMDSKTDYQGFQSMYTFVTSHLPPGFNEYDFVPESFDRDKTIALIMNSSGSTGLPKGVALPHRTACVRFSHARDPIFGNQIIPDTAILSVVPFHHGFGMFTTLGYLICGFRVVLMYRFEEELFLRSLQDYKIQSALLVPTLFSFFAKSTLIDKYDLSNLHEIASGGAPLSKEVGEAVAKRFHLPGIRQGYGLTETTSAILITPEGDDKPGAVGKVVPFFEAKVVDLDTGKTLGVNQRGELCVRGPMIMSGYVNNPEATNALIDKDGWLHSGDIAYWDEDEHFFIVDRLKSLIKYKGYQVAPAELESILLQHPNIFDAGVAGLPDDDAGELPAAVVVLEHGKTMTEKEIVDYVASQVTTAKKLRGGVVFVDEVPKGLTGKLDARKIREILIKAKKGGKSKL

[10] = system: Wnt5a (protein binding on small-molecule microarray); experiment: small molecules binding Wnt5a protein – biophysical, small-molecule microarray, 635/667 nm fluorescence, primary screen (AID 1142); settings: 635 nm fluorescence, higher = more signal;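 note: fluorescence read at 667 nm with signal to noise per printed feature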
[11] = ATP-based viability of Huh7 replicon cells – cell-based, CellTiter-Glo luminescence, basal, 48 h, cytotoxicity control for HCV replication inhibitor project, primary screen (AID 1143); settings: higher = more signal, called active from +8 up or from −8 down;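 note: Huh7 hepatoma cells carrying a hepatitis C replication reporter with no stimulus; test concentration not given here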
[12] = Pseudomonas biofilm growth suppression – PAO1 strain, BacTiter-Glo luminescence, LB-PBS, primary screen (AID 1144); settings: P. aeruginosa PAO1 biofilm, 12 h, higher = more signal
[13] = basal CRE-LacZ reporter activity in PC12 – cell-based, unstimulated, primary screen (AID 1145); settings: no forskolin, luminescence, 4.5 h, higher = more signal, called active from +8 up or from −8 down
[14] = forskolin-driven CRE-LacZ activity in PC12 – cell-based, CRE-LacZ reporter, forskolin-stimulated, primary screen (AID 1146); settings: luminescence, 4.5 h, higher = more signal, called active from +8 up or from −8 down;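 note: PC12 cells with 6xCRE LacZ reporter stimulated by forskolin 10 µM; beta-galactosidase reporter signal reflecting CREB driven transcription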
[15] = biological target: Streptavidin (Streptomyces avidinii) (UniProt P22629); experiment: compounds binding control protein streptavidin – biophysical, small-molecule microarray, 635/667 nm fluorescence, artefact control for SMM compound annotation, primary screen (AID 1147); settings: higher = more signal;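 note: signal reflects streptavidin binding to arrayed compounds as a control protein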
Streptavidin (Streptomyces avidinii), sequence (P22629 whole entry, looked up): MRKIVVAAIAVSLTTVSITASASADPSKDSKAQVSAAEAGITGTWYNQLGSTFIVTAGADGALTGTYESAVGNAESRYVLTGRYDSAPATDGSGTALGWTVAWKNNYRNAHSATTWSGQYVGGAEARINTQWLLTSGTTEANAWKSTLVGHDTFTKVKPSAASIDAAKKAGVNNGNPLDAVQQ

[16] = probe aInhba binding on compound microarray – biochemical, small-molecule microarray, 635/667 nm fluorescence, primary screen (AID 1148); settings: higher = more signal;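 note: score merges 667nm spot fluorescence with signal-to-noise for antibody binding to printed compounds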
Torsin-1A (Homo sapiens) [17] = biological target: Torsin-1A (Homo sapiens) (UniProt O14656); experiment: TOR1A wild-type binding on microarray – cell lysate, small-molecule microarray, lysate, 635/667 nm, primary screen (AID 1149); settings: COS7 hTOR1A-WT lysate, 635 nm fluorescence, higher = more signal
Torsin-1A (Homo sapiens), sequence (O14656 whole entry, looked up): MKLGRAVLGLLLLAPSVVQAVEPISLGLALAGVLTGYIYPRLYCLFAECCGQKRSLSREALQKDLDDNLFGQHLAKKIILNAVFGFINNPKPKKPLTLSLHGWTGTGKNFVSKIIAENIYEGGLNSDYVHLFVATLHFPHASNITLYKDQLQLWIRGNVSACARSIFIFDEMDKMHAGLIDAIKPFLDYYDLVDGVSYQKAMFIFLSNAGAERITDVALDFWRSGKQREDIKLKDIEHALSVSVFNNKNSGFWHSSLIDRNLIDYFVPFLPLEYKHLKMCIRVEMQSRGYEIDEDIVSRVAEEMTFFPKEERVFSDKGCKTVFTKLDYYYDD

Torsin-1A (Homo sapiens) [18] = biological target: Torsin-1A (Homo sapiens) (UniProt O14656); experiment: torsin A mutant lysate binding on microarrays – cell lysate, small-molecule microarray, COS7 lysate, 635/667 nm fluorescence, primary screen (AID 1150); settings: COS7 hTOR1A mutant lysate, 635 nm fluorescence, higher = more signal;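 note: score pools 667 nm emission and signal to noise measuring lysate protein binding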
[19] = system: Sonic hedgehog protein (Shh); experiment: Sonic hedgehog microarray binding compounds – biochemical, small-molecule microarray, 635/667 nm fluorescence, primary screen (AID 1151); settings: 635 nm fluorescence, higher = more signal;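 note: Shh protein binding to compounds spotted on small-molecule microarray slides; score combines spot fluorescence intensity with signal-to-noise across triplicate slides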

SMILES	composite z-score [1]	composite z-score [2]	composite z-score [3]	composite z-score [4]	composite z-score [5]	composite z-score [6]	z-score [7]	composite z-score (Lefty1)	composite z-score [8]	z-score [9]	composite z-score [10]	z-score [11]	z-score [12]	z-score [13]	z-score [14]	composite z-score [15]	composite z-score [16]	composite z-score (Torsin-1A (Homo sapiens) [17])	composite z-score (Torsin-1A (Homo sapiens) [18])	composite z-score [19]
COCCOC(=O)N1C(=O)[C@@]2(c3cc(C#Cc4ccc(OC)cc4)ccc31)[C@H](c1ccc(OCCO)cc1)N1[C@H](c3ccccc3)[C@H](c3ccccc3)OC(=O)[C@H]1[C@@H]2C(=O)N1CCc2cc(OC)c(OC)cc2C1	0.512	1.08	0.272	-0.122	1.25	1.24	-1.35	1.13	-0.12	-0.584 (inactive)	0.377	-2.85 (inactive)	-1.61 (inactive)	-1.15 (inactive)	-1.33 (inactive)	0.482	-0.0736	0.37	0.454	1.85
NC(=O)[C@@]1(CCS(=O)(=O)c2ccccc2)N=C(c2ccc(OCCCO)cc2)O[C@H]1c1ccccc1	2.14	1.27	0.533	1.02	0.78	-0.507	-0.309	-0.0434	1.17	0.155 (inactive)	0.211	-5.04 (inactive)	0.814 (inactive)	0.0451 (inactive)	-1.38 (inactive)	0.856	0.0872	0.699	0.799	-1.2
O=P(NCC1(CC2(c3ccccc3)CO2)CC1)(c1ccccc1)c1ccccc1 (stereo not given)	0.618	0.376	0.338	-1.05	-1.23	-1.36	1.11	-2.28	-0.0073	1.33 (inactive)	-0.402	-0.814 (inactive)	0.318 (inactive)	0.197 (inactive)	1.13 (inactive)	-0.767	-0.0448	-0.87	-0.754	-1.41
O=C1OCCC/C=C\[C@H]2OC34C=CCN(CCN5CCOCC5)C(=O)[C@H]3N(CCO)C(=O)[C@@H]4C12 (stereo not given in full)	2.47	-1.64	-0.3	-0.786	-0.981	-0.322	-1.08	-1.57	-0.365	0.634 (inactive)	-0.425	0.364 (inactive)	0.145 (inactive)	-0.342 (inactive)	0.0806 (inactive)	-0.671	-0.203	-0.176	-0.506	-0.703
O=C1OCC=C[C@H]2OC34C=CCN(Cc5ccccc5)C(=O)[C@H]3N(CCCO)C(=O)[C@@H]4[C@@H]12 (stereo not given in full)	2.26	0.374	1.14	-0.827	0.397	-0.56	-0.63	1.12	-0.0711	-0.241 (inactive)	-0.312	-2.33 (inactive)	-1.04 (inactive)	-0.899 (inactive)	-0.59 (inactive)	-0.707	0.222	-0.667	-0.239	1.44
C=C(COC)C(=O)CC[C@H](OC(=O)c1cccnc1)c1ccccc1OCCO	1.12	1.16	-0.0493	0.756	1.36	1.56	-0.0406	1.47	0.18	-2.36 (inactive)	0.112	-2.22 (inactive)	-0.201 (inactive)	5.43 (inactive)	9.65 (active)	0.279	0.0705	0.519	0.698	1.63
C=C(C(=O)CC[C@@H](OC(=O)c1cccnc1)c1ccc(CO)o1)C(C)C	-0.403	0.799	0.113	0.82	1.26	1.1	0.288	1.56	0.187	-1.96 (inactive)	0.27	0.184 (inactive)	0.228 (inactive)	0.48 (inactive)	-0.135 (inactive)	0.156	0.209	0.787	0.584	1.75
Cc1ccccc1/C=C/C=O	-0.0248	-1.29	-0.3	-2.75	-0.0561	-0.134	0.795	-0.234	-0.604	0.702 (inactive)	-0.373	-0.042 (inactive)	-0.242 (inactive)	-0.204 (inactive)	0.834 (inactive)	-0.943	-0.137	-1.41	-0.62	-0.0373
CCOC(=O)C[C@H]1[C@H](OC(=O)c2cc3ccccc3oc2=O)[C@@H](NC(=O)c2ccc3ccccc3c2)c2cc(OCCCO)ccc2N1C(=O)c1ccccc1	0.138	1.2	0.482	0.414	1.08	0.512	-0.59	1.09	0.357	0.151 (inactive)	0.406	-3.04 (inactive)	1.4 (inactive)	9.27 (active)	0.368 (inactive)	0.976	-0.0405	1.14	1.11	1.54
CO[C@H]1O[C@H](CO)[C@@H](OC(=O)Nc2cccc(F)c2)[C@H](OC(=O)Nc2ccccc2-c2ccccc2)[C@@H]1OC(=O)Nc1ccccc1-c1ccccc1	1.61	1.25	0.797	1	1.09	0.205	-1.16	0.102	1.11	0.923 (inactive)	0.21	-5.49 (inactive)	-0.579 (inactive)	0.306 (inactive)	0.0811 (inactive)	1.88	0.212	0.838	0.886	0.667
